# In all, about 2,200 compounds went through this assay and about 1,200 (55%) were called active. The limit is not given here; nearly all actives have IC50 up to about 92 µM. So high a share suggests a set chosen from earlier hits. Some of the results follow.
# Assay: counter assay for TAg ATPase ADP read-out – biochemical, ADP-Hunter, fluorescence, counter-screen (AID 2501);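 also: purified T antigen ATPase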;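 as to inhibition: 0% = enzyme with vehicle and 100% = reference inhibitor wells; higher means more inhibition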
# Settings: series mostly up to 100 µM; inhibition: at the top concentration
Structure (SMILES),IC50,inhibition
Cc1ccc(/C=C2\C(=O)NC(=S)N(c3cccc(F)c3)C2=O)o1,–,3.87% (inactive)
CCCCC(=O)N/N=C/c1c(O)n(Cc2ccco2)c(=O)[nH]c1=O,–,9.68% (inactive)
Cc1cccc(OCCn2cccc2/C=C2/C(=O)NC(=O)N(Cc3ccco3)C2=O)c1,–,23.1% (inactive)
Cc1cc(/C=C2\C(=O)NC(=O)N(c3ccc(Cl)cc3)C2=O)c(C)n1-c1sc2c(c1C#N)CCCC2,–,-16.8% (inactive)
O=C1NC(=O)C(=Cc2ccc(-c3ccc(F)cc3O)o2)C(=O)N1,–,-9.03% [at 50 µM] (inactive)
COc1cc2c(cc1OC)-c1c(OC)c(OC)cc3c1[C@H](C2)[N+](C)(C)CC3,–,6.19% (inactive)
O=c1[nH]c(=O)n(Cc2ccccc2)c(O)c1/C=C1\C=Nc2ccccc21,–,-2.85% (inactive)
Cc1cccc(N2C(=O)NC(=O)/C(=C/c3ccc(-c4ccc(C(=O)O)c(Cl)c4)o3)C2=O)c1,–,-17.8% (inactive)
O=C1NC(=O)C(=Cc2ccc(-c3ccccc3[N+](=O)[O-])o2)C(=O)N1,–,11.2% (inactive)
CCN(CC)C(=O)c1ccc2c(c1)C1C(Cl)C(Sc3ccccc3[N+](=O)[O-])CC1C(C(=O)O)N2 (stereo unspecified),–,-62% (inactive)
O=C1NC(=O)C(=Cc2cc3c(cc2[N+](=O)[O-])OCO3)C(=O)N1,–,-5.04% (inactive)
CN(C)c1ccc(C=C2C(=O)NC(=S)NC2=O)cc1[N+](=O)[O-],–,-11.9% (inactive)
N#CSCC(=O)N1c2ccccc2CCc2ccccc21,–,-23.4% (inactive)
CCN(CC)c1ccc(/C=C2\C(=O)NC(=O)N(Cc3ccco3)C2=O)cc1,–,11.5% (inactive)
O=C1NC(=O)N(c2ccccc2F)C(=O)/C1=C/c1ccc(Sc2nc3ccccc3[nH]2)o1,–,11.5% (inactive)
CC(Cc1ccccc1Sc1ccc(O)cc1)N(C)C (stereo unspecified),1.99 µM (active),–
CNC(C)Cc1ccccc1Sc1ccc(O)cc1 (stereo unspecified),2.47 µM (active),–
Oc1ccc(C[C@H]2NCCc3cc(O)c(O)cc32)cc1O,–,-137% (inactive)
NCCc1c[nH]c2ccc(O)cc12,10.5 µM (active),–
O=c1[nH]c(=S)n(C2CC2)c(O)c1/C=N/Nc1ccccc1,3.94 µM (active),–
CCN(CC)c1ccc(N=Cc2c(O)n(-c3cc(OC)ccc3OC)c(=O)[nH]c2=O)cc1,6.82 µM (active),–
COc1cccc(N2C(=O)NC(=O)/C(=C\c3ccc([N+](=O)[O-])s3)C2=O)c1,–,17.5% (inactive)
Cc1ccccc1-n1c(O)c(C=Nc2ccc(N(C)C)cc2)c(=O)[nH]c1=O,5.9 µM (active),–
CCN(CC)c1ccc(N=Cc2c(O)n(-c3ccccc3C)c(=O)[nH]c2=O)cc1,7.13 µM (active),–
O=C1NC(=S)NC(=O)C1=Cc1ccc(Br)s1,–,6.21% (inactive)
N#Cc1c(/N=C/c2c(O)n(Cc3ccco3)c(=O)[nH]c2=O)sc2c1CCCC2,27.2 µM (active),–

# Source: PubChem BioAssay AID2501 (Southern Research Specialized Biocontainment Screening …, 2010)
